{"source": "PubChem BioAssay AID1347383", "about": "(Zoeller Lab, School of Medicine, Boston University, 2020)", "note": "Calls of active or inactive are those of the source.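 Rule for the calls: active = cell survival after UV exposure 2 SD above solvent-only control wells at 10 µM, confirmed on one or two repeats; inactive = the rest.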", "data": [{"assay": "protection of CHO cells from pyrene-fatty acid UV killing, primary screen, phospholipid biosynthesis inhibitor project, ZR-82 cells, Analyticon library, screen 2 (AID 1347383);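 note: survival reflects blocked phospholipid synthesis cutting uptake of the phototoxic fatty acid; compound and fatty acid exposure 3 h then viability read next day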", "details": "ZR-82 CHO cells, CellTiter Blue, at 10 µM, peroxisome-deficient CHO-K1 variant, with DGAT-1, DGAT-2 and ACAT inhibitors", "values": [{"smiles": "Cn1c(=O)c2c(ncn2C)n(C)c1=O", "outcome": "inactive"}, {"smiles": "CC1=C[C@H]2[C@@H](CC1=O)[C@H](C)C[C@H](O)[C@H]2C(C)C", "outcome": "inactive"}, {"smiles": "OCCc1ccc(O)cc1O", "outcome": "inactive"}, {"smiles": "C/C(=C\\C(=O)C(C)C1CCC2C3=C(CCC21C)C1(C)CCC(O)C(C)(C)C1(O)CC3)C(C)(C)O", "note": "(centres undefined)", "outcome": "inactive"}, {"smiles": "CCC(C)C(=O)OC1CCCC2C=CC(C)C(CCC(O)CC(O)CC(=O)O)C21", "note": "(centres undefined)", "outcome": "inactive"}, {"smiles": "CC(=O)C(C)C1OC(CCO)c2cc(C)ccc2C1C", "note": "(centres undefined)", "outcome": "inactive"}, {"smiles": "O=C1CC(c2ccccc2)Oc2cc(O)cc(O)c21", "note": "(centres undefined)", "outcome": "inactive"}, {"smiles": "O=C(CCc1ccc(O)cc1)c1c(O)cc(O)cc1O", "outcome": "inactive"}, {"smiles": "C/C=C(/COC(=O)/C(C)=C/C)C(=O)OC/C=C/c1ccc(OC)cc1", "outcome": "inactive"}, {"smiles": "O=c1c(O)c(-c2ccccc2)oc2cc(O)cc(O)c12", "outcome": "inactive"}, {"smiles": "C=C(C=O)[C@]1(O)C[C@@]2(C)C(=CC1=O)C=C[C@H](OC(=O)/C=C/C=C/[C@H](C)CC)[C@@H]2C", "outcome": "inactive"}, {"smiles": "C/C=C/C1=C(Cl)C(=O)[C@@H](O)[C@@]1(O)C(=O)OC", "outcome": "inactive"}, {"smiles": "CC[C@H](C)/C=C(C)/C=C/C1=CC2=CC(=O)[C@]3(C)OC(=O)[C@@H](C(C)=O)[C@@H]3C2=CO1", "outcome": "inactive"}, {"smiles": "COc1cc2c(c(OC)c1OC)-c1ccc(OC)c(=O)cc1[C@@H](NC(C)=O)CC2", "outcome": "inactive"}, {"smiles": "CC1CC(O)/C=C/C(O)CCC(=O)Cc2c(Cl)c(O)cc(O)c2C(=O)O1", "note": "(centres undefined)", "outcome": "inactive"}, {"smiles": "C=C(C(=O)O)[C@@H]1CC[C@H](C)[C@@H]2CC(=O)C(C)=C2C1", "outcome": "inactive"}, {"smiles": "CC1=C2C[C@]3(C)C(=O)C[C@@H](C(C)C)[C@H]3C/C=C(/C)[C@@H]2CC1=O", "outcome": "inactive"}, {"smiles": "O=C(O)CCC1OC(=O)C(O)=C1c1ccccc1", "note": "(centres undefined)", "outcome": "inactive"}, {"smiles": "CC(CO)C1CCC2(C)CC3C(CO)CC(O)C3C(C)(O)CC=C12", "note": "(centres undefined)", "outcome": "inactive"}, {"smiles": "O=C1CC(c2ccc(O)c(O)c2)Oc2cc(O)cc(O)c21", "note": "(centres undefined)", "outcome": "inactive"}, {"smiles": "COc1cc(O)c(C(=O)c2c(C)cc(O)cc2OC)c(O)c1", "outcome": "inactive"}, {"smiles": "COc1c(C2=Cc3ccc(O)cc3OC2)ccc(O)c1CC=C(C)C", "outcome": "inactive"}, {"smiles": "O=C1c2c(O)cc(O)cc2O[C@@H](c2ccc(O)cc2)[C@@H]1O", "outcome": "inactive"}, {"smiles": "C=C[C@@]12COC(=O)C(=C)[C@@H]1[C@@H](O)[C@H](C(=C)C(=O)OC)[C@@H](O)C2", "outcome": "inactive"}, {"smiles": "CO[C@@H]1C(=O)CC[C@]2(O)CO[C@H](CC=C(C)C)[C@](C)(O)[C@@]12O", "outcome": "inactive"}, {"smiles": "CCCCCCCCCC(O)CC(CC(CC1CC=CC(=O)O1)OC(C)=O)OC(C)=O", "note": "(centres undefined)", "outcome": "inactive"}, {"smiles": "COc1cc(O)c2c(c1)C(=O)c1cc(C)cc(O)c1C2=O", "outcome": "inactive"}, {"smiles": "COC(=O)/C=C/C1(O)C=CC(=O)C=C1", "outcome": "inactive"}, {"smiles": "COC(=O)CCC(=O)OC[C@]1(C)CCC[C@@]2(C)C3CC[C@]4(C)C=CC3(CCC12)C4", "note": "(some centres undefined)", "outcome": "inactive"}, {"smiles": "CCC/C=C\\CC(N)CC(=O)O", "note": "(centres undefined)", "outcome": "inactive"}, {"smiles": "O=C1NC(Cc2ccccc2)C(=O)N2CCCC12", "note": "(centres undefined)", "outcome": "inactive"}, {"smiles": "CCC(C)C(=O)OC1CC(C)C=C2C=CC(C)C(CCC(O)CC(O)CC(=O)O)C21", "note": "(centres undefined)", "outcome": "inactive"}, {"smiles": "C=CC(C)(C)c1cc2cc(CC(O)C(C)(C)O)c(OC)cc2oc1=O", "note": "(centres undefined)", "outcome": "inactive"}, {"smiles": "CC1(C)CCCC2(C)C(CO)C3CCC2C31", "note": "(centres undefined)", "outcome": "inactive"}, {"smiles": "C=C1C(=O)OC2C1C(O)CC1(C)C(O)CCC(C=O)C21", "note": "(centres undefined)", "outcome": "inactive"}, {"smiles": "COc1cc(OC)c(C(O)C(C)O)cc1OC", "note": "(centres undefined)", "outcome": "inactive"}, {"smiles": "CC1=CC(=O)CC(C)(C)[C@@]1(O)/C=C/C(C)=C/C(=O)O", "outcome": "inactive"}, {"smiles": "CC1CCC2(C(=O)O)CCC3(C)C(C=CC4C5(C)CC(O)C(O)C6(C)COC(CC43C)C65)C2C1(C)O", "note": "(centres undefined)", "outcome": "inactive"}, {"smiles": "CN1[C@@H]2CC[C@H]1CC(OC(=O)C(CO)c1ccccc1)C2", "note": "(some centres undefined)", "outcome": "inactive"}]}]}
